The structures appear in SMILES notation. Out of some 290,000 compounds screened, about 3,000 (1%) were called active. How the calls were made is not given here. For the sample, actives were picked, then their nearest neighbours and some compounds at random.

The target of this experiment is Polyadenylate-binding protein 1 (Homo sapiens) (UniProt P11940). The experiment can be described thus: PABP poly(A) RNA binding inhibitors, primary screen, biochemical, fluorescence polarization, uHTS (AID 2014).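 Further: calls also rest on retests at 20 µM and on dose response follow-up.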 The note with it: stronger effect = higher value. For orientation: In fluorescence polarisation assays a small probe gives low polarisation when free and higher when bound to something large.
Sequence of Polyadenylate-binding protein 1 (Homo sapiens) (P11940 whole entry, looked up): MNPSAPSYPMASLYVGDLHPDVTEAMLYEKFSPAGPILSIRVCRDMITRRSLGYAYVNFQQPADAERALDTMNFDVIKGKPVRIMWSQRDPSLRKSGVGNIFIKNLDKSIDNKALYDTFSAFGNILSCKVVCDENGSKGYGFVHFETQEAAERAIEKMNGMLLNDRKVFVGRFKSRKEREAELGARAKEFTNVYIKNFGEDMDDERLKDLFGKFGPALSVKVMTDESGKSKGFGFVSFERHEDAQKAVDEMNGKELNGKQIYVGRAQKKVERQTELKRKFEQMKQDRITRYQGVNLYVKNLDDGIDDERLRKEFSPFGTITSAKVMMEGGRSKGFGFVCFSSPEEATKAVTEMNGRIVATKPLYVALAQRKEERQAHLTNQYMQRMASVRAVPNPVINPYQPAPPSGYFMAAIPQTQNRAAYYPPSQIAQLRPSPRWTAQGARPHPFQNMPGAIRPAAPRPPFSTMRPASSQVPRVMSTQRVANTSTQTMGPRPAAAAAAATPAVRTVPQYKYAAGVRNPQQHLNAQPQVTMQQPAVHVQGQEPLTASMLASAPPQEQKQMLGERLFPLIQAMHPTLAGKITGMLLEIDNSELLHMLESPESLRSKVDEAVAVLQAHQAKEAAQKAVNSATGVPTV

Turning to `COc1ccc(C(=O)NC(C)c2nccs2)cc1OC1CCN(C(C)C)CC1` (stereo unspecified), the inhibition (at 35 µM) is 1.2% (inactive).

In the case of `COc1ccc(Cl)cc1NC(=O)c1cccc(N2C(=O)C3CC=CCC3C2=O)c1` (stereo unspecified), the inhibition (at 35 µM) was -3.5% (inactive).

With `Cc1ccc(C(C[N+](=O)[O-])c2c(C)cc3ccccn23)cc1` (stereo unspecified), the inhibition runs as follows: (at 35 µM) -2.2% (active); (confirmation repeats, at 20 µM) 72.2%.

For `CCc1ccccc1NC(=O)c1cc(-c2ccc3c(c2)OCO3)on1`, the inhibition (at 35 µM) is 3.5% (inactive).

Turning to `COc1ccc(NC(=O)NN2CCN(C)CC2)c(OC)c1`, for the setting “at 35 µM”, the inhibition was -2.5% (inactive).

As for `COc1ccccc1CNS(=O)(=O)CC12CCC(CC1=O)C2(C)C` (stereo unspecified), the inhibition (at 35 µM) was 3.9% (inactive).

Turning to `COc1ccc(NS(=O)(=O)c2ccc(N3CCOCC3)c(NC(=O)c3ccccc3Br)c2)cc1`, the inhibition (at 35 µM) is 3.8% (inactive).

As to `COc1cccc(S(=O)(=O)NCc2ccc(C(=O)NCc3ccccn3)cc2)c1`, the inhibition (at 35 µM) is 1.8% (inactive).

As to `COc1ccc(C(=O)Nc2ccnn2C2CCN(Cc3ccncc3)CC2)cc1`, the inhibition (at 35 µM) was -4.2% (inactive).

`COc1ccc(CNC(=O)C(Cc2ccccc2)n2cccc2)cc1` (stereo unspecified): the inhibition (at 35 µM) was 9.5% (inactive).

For the compound `O=C(NCC(=O)N1CCN(c2ncc(C(F)(F)F)cc2Cl)CC1)c1ccc(Br)o1`, the inhibition (at 35 µM) was 3.4% (inactive).

Take `COc1ccc(OC)c(-n2c(-c3ccn[nH]3)n[nH]c2=S)c1`: the inhibition (at 35 µM) was -4.8% (inactive).

In the case of `Cn1cc(CNC(=O)c2ccc(OC3CCN(Cc4ccccn4)CC3)cc2)cn1`, the inhibition (at 35 µM) was 9.6% (inactive).

Take `Cc1ccc(Cn2c(C)nc3c(c2=O)c2nc4ccccc4nc2n3Cc2ccco2)cc1`: the inhibition (at 35 µM) was 17.9% (inactive).

Regarding `Cc1ccc(CCC(=O)Nc2ncc(Cc3cc(Cl)ccc3Cl)s2)o1`, the inhibition (at 35 µM) was 29.5% (inactive).

Take `CC1CCCCN1C(=O)CCS(=O)(=O)Cc1ccccc1` (stereo unspecified): the inhibition (at 35 µM) was 9.6% (inactive).

`O=C(Nc1cccc([N+](=O)[O-])c1)N1CCc2ccccc2C1`: the inhibition (at 35 µM) was -6.2% (inactive).

In the case of `N#CC1=C(N)N(c2ccc(F)cc2)C(=O)C1`, for the setting “at 35 µM”, the inhibition is 97.6% (active).

In the case of `CS(=O)(=O)c1sc2nc(-c3ccccc3)cc(-c3ccccc3)c2c1N`, the inhibition (at 35 µM) is 117% (active).

With `Cc1cc(=O)oc(C)c1C(=O)NCCN(C)Cc1ccccc1`, the inhibition (at 35 µM) was -13.8% (inactive).

For `CC(C)(C)C(=O)CN1C2=NCCN2c2ccccc21`, the inhibition (at 35 µM) is -8.1% (inactive).

Consider `Cc1ccccc1-n1cc(CNC(=O)C2CCC(=O)N(C3CC3)C2)cn1` (stereo unspecified), for which the inhibition (at 35 µM) is -10.9% (inactive).

`COc1cccc(CNc2ncc(-c3ccccc3)n2C)c1`: for the setting “at 35 µM”, the inhibition was -1.9% (inactive).

In the case of `COCc1cc(=O)n2[nH]c(C)c(-c3ccccc3)c2n1`, the inhibition (at 35 µM) is 8.4% (inactive).

As for `Cc1c(CCC(=O)O)c(=O)oc2cc3occ(-c4ccccc4)c3cc12`, the inhibition (at 35 µM) is 32.6% (inactive).

With `Cn1c(=O)n(C)c2cc(C(=O)Nc3ccc4c(c3)OCO4)ccc21`, the inhibition (at 35 µM) was 9.8% (inactive).

Consider `Cc1cc(=O)oc(C)c1C(=O)Nc1cnc2ccccc2c1`, for which the inhibition (at 35 µM) was 104% (active).

For `COc1ccc(C(CNCC(=O)Nc2ccccc2F)N(C)C)cc1` (stereo unspecified), under “at 35 µM”, the inhibition is -7.5% (inactive).

In the case of `O=C(O)CCCN1C(=O)c2ccccc2Sc2ncccc21`, the inhibition (at 35 µM) was 16.4% (inactive).

`C[N+](C)(C)CCNC(=O)c1cc[n+](Cc2ccccc2)c(/C=N/O)c1`: the inhibition by setting is: (at 35 µM) 54.2% (active); (confirmation repeats, at 20 µM) 73.1%.

As to `O=C(Nc1ccccc1)/C(=C\c1ccco1)NC(=O)c1ccco1`, the inhibition (at 35 µM) is 14.9% (inactive).

With `CCOC(OCC)c1ccc(/C=C\c2nccc(N)n2)cc1`, the inhibition (at 35 µM) is -16.6% (inactive).

As for `Cc1cc(C)n(CCC(=O)N2CCN(S(=O)(=O)c3ccc(C)c(C)c3)CC2)n1`, the inhibition (at 35 µM) is -7.6% (inactive).

Turning to `CC(=O)Cn1cnc2c(cnn2-c2ccccc2)c1=O`, the inhibition (at 35 µM) is -4.8% (inactive).

On to `CCOc1ccc(NC(=O)c2cccc3c2C(=O)N(CC2CCCO2)C3)cc1` (stereo unspecified), for which the inhibition (at 35 µM) was -7.6% (inactive).

In the case of `Cc1ccc2nc3c(cc(C(=O)NCCc4ccccc4)c(=N)n3CC3CCCO3)c(=O)n2c1` (stereo unspecified), under “at 35 µM”, the inhibition was 83.3% (active).

Consider `COc1ccccc1/C=C/C(=O)NC1CC2CCC1C2` (stereo unspecified), for which, under “at 35 µM”, the inhibition is 13.8% (inactive).

Consider `CCN1CCN(CCNC(=O)c2ccc(/C=C3/Sc4ccccc4N(Cc4cccc(C)c4)C3=O)cc2)CC1`, for which the inhibition reads like this: (at 35 µM) 60.2% (active); (confirmation repeats, at 20 µM) 75.8%.

`N#CC1=C(N)C(C#N)(C#N)[C@H](c2ccsc2)[C@H]2COCC=C12`: the inhibition was 111% (inactive) (at 35 µM) and 0% (confirmation repeats, at 20 µM).

Turning to `COc1cc(CC(=O)NCc2cccs2)cc(OC)c1OC`, the inhibition (at 35 µM) was -5.2% (inactive).

In the case of `Nc1nc(-c2ccccc2)cc(-c2ccccc2)n1`, the inhibition (at 35 µM) is 9.3% (inactive).

Take `COc1ccc(NC(=O)c2cccc3c2C(=O)N(CC2CCCO2)C3)cc1OC` (stereo unspecified): the inhibition (at 35 µM) was -2% (inactive).

On to `O=C(N/C(=C\c1ccc([N+](=O)[O-])cc1)C(=O)N1CCCCC1)c1ccco1`, for which the inhibition (at 35 µM) is 4.9% (inactive).

For `Cc1cc(C)c2c3c(sc2n1)C(c1ccccc1)C(C#N)=C(N)O3` (stereo unspecified), the inhibition is, setting by setting: (at 35 µM) 120% (active); (confirmation repeats, at 20 µM) 63.8%.

Turning to `O=C(N/N=C/c1cc(Cl)cc([N+](=O)[O-])c1O)C(O)(c1ccccc1)c1ccccc1`, under “at 35 µM”, the inhibition was 30.5% (inactive).

For `Cc1cccc(NC(=O)/C(=C\c2ccco2)NC(=O)c2ccccc2)c1`, the inhibition (at 35 µM) is 52.1% (active).

Broadly, the inhibition is the relative decrease from the control value, in per cent.

Values taken from PubChem BioAssay AID2014 (Sanford-Burnham Center for Chemical Genomics, 2009).
